GPR151 ag: activators of human GPR151, primary screen, cell-based, PathHunter beta-arrestin, luminescence; G-protein coupled receptor 151 (Homo sapiens), Q8TDV0; PathHunter beta-arrestin GPR151 cells; activation, % at 11.2 µM; hit rate 1% among 650,000; in the data active means activation above about 4.9%;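 further: 0% = median of compound wells and 100% = cells with positive control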
TEAD-YAP block: TEAD-YAP interaction inhibition, primary screen, TEAD-YAP interaction inhibitor project, luminescence, HEK-TIYL cells. inhibition, % at 9.12 µM. AID 1259422, 2018. hit rate 1.4% among 640,000. TEAD-Gal4/YAP UAS-luciferase luminescence; in the data active means inhibition above about 32%;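 further: 0% = median of test compound wells and 100% = reference inhibitor wells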
MITF inh: MITF inhibitors, primary screen, biochemical, AlphaScreen, human; Microphthalmia-associated transcription factor (Homo sapiens), O75030; AlphaScreen MITF homodimerization, bead proximity signal; inhibition, % at 2.6 µM; hit rate 0.91% among 650,000; in the data active means inhibition above about 50%;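 further: 0% = vehicle wells with protein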
FBW7 act: FBW7 E3 ligase activators, primary screen, biochemical, AlphaScreen, human | normalized activity (activation), % at 26.1 µM | hit rate 0.13% among 650,000 | AlphaScreen FBW7–phospho-cyclin E peptide binding, activator screen; in the data active means normalized activity above about 1.9%;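 further: purified mutant Fbw7 with reduced substrate affinity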
Target sequence (Q969H0 whole entry, looked up): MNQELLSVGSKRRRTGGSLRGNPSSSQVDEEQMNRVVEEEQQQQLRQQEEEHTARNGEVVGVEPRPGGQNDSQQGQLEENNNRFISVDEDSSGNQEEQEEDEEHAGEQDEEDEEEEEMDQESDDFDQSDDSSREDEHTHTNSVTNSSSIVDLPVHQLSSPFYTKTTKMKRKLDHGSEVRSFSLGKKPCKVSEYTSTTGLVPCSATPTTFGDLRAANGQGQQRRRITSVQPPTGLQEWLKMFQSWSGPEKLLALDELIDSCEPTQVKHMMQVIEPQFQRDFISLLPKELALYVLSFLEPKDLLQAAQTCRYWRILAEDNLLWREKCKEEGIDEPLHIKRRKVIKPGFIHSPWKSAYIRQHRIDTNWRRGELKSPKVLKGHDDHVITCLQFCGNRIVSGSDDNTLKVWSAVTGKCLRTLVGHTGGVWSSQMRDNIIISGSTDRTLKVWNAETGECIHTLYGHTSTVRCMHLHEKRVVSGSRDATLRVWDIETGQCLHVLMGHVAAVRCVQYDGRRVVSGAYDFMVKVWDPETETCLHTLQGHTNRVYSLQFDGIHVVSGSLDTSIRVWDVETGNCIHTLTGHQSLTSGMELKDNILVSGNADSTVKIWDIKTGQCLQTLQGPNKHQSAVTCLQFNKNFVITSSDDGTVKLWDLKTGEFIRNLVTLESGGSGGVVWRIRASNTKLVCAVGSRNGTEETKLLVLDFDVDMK
MITF confirm: MITF inhibitors, retest of hits, confirmation, biochemical, AlphaScreen, triplicate; shares compounds with MITF inh; AlphaScreen MITF homodimerization, biotin/His-MITF beads; inhibition, % at 2.6 µM; hit rate 16% among 4,700; AID 1259372, 2018;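 active means inhibition above a cutoff derived from the DMSO control wells, cut at about 28% in these data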;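 further: 0% = MITF dimer wells with DMSO only; inhibitors lower the bead chemiluminescence by keeping MITF from dimerizing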
AlphaScreen DR: AlphaScreen optical interference compounds, dose response, counter-screen, biochemical, HTS | shares compounds with MITF inh | AlphaScreen optical interference counterscreen, cell-free | IC50, µM | hit rate 6% among 480 | AID 1259373, 2018; call rule not given here
AS interf ctr: AlphaScreen optical interference compounds, counter-screen for MITF inhibitor project, biochemical, triplicate; shares compounds with MITF inh; LysRS AlphaScreen counterscreen, signal interference; inhibition, % at 2.6 µM; hit rate 7.6% among 4,700;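 active means inhibition above a cutoff derived from the DMSO control wells, cut at about 30% in these data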
An asterisk follows results filed as active; x = no result given. Most compounds without a hit are left out; they make up all but 3.5% or so of the library.

SMILES	GPR151 ag	TEAD-YAP block	MITF inh	FBW7 act	MITF confirm	AS interf ctr	others
O=C(C1CCCN(Cc2ccco2)C1)N1CCCCCC1 (configuration not stated)	2.5	1.8	54.1*	-0.2	4.6	-2.0
CCc1nnc(NS(=O)(=O)c2ccc(NC(=O)COc3ccccc3)cc2)s1	0.1	4.3	65.4*	-0.1	-3.5	-3.0
O=C(CNCCN1CCCCC1)Nc1ccccc1N1CCCCC1	1.1	6.1	85.3*	-0.1	6.1	12.6
CN(C)CC(C)(C)CNC(=S)NCc1ccc2c(c1)OCO2	1.2	9.5	53.9*	-0.3	-0.5	-1.8
O=C(CN1C(=O)c2ccccc2C1=O)N1CCc2ccccc2C1	-0.2	1.9	-12.4	-0.1	x	x
Cc1cccc(C)c1NC(=O)CNCCCN1CCOCC1	-1.6	2.3	88.0*	0.4	-12.2	-4.8
C=CCc1cc(C)ccc1OCCNCCOC	-0.3	3.9	53.3*	0.3	-1.0	-4.4
Nc1cccc(N2C(=O)c3cc(S(=O)O)cc4c(N)c(S(=O)O)cc(c34)C2=O)c1	0.6	3.7	57.7*	-0.2	79.3*	8.4	AlphaScreen DR=>6.48
CC(=O)C1=C(C)NC(SCC(=O)c2ccccc2)=C(C#N)C1c1ccco1 (configuration not stated)	-0.7	-18.6	14.0	0.9	x	x
CC1CCc2cc(F)ccc2N1S(=O)(=O)c1c(N)n(C)c(=O)n(C)c1=O (configuration not stated)	-0.2	-5.7	-1.7	0.3	x	x
O=C(Nc1ccccc1)C1CCCN1C(=O)NC1CCCCC1 (configuration not stated)	0.3	-0.3	-8.2	0.0	x	x
COc1cccc(CN2CCN(C3CCCCCC3)CC2)c1OC	-0.9	6.7	71.0*	-0.4	-4.9	11.1
CC(C)CC1=NN2C(=N)/C(=C/c3ccc(-c4cccc(Cl)c4)o3)C(=O)N=C2S1	-0.5	5.2	-9.3	0.0	x	x
COC(=O)C1=CN(C(C)C)C=C(C(=O)OC)C1c1cccc(OC)c1	1.3	6.3	8.0	0.5	x	x
CN(Cc1ccccc1)C1(O)C(=O)Nc2ccc(Cl)cc21 (configuration not stated)	2.1	2.2	7.5	0.0	x	x
Cc1[nH]c(=O)[nH]c1C(=O)CCCCC(=O)OCC(=O)Nc1ccc(S(N)(=O)=O)cc1	1.5	19.2	95.1*	-1.2	100.9*	75.1*
Cc1cc2c(c(=O)[nH]1)C(=O)O/C2=C\c1ccco1	-0.2	0.2	61.5*	-1.2	62.3*	4.9	AlphaScreen DR=>9.3
COc1ccc(Br)cc1CN1CCN(Cc2cccn2C)CC1	1.4	1.3	66.8*	-0.2	19.4	15.6
COc1cc(OC)c(NC(=O)c2ccc(N3CC4CC(C3)c3cccc(=O)n3C4)c(NC(=O)/C=C/c3ccccc3)c2)cc1Cl (configuration not stated)	-1.0	5.7	-2.1	-0.1	x	x
c1ccc2sc(Nc3nc4ccccc4s3)nc2c1	-0.4	-67.1	-11.6	0.0	x	x
CS(=O)(=O)N1CCN(Cc2cccnc2)CC1	0.9	-10.2	66.6*	-0.1	-0.1	9.8
Cc1cc(C(=O)N2CCN(CC(=O)c3cccs3)CC2)no1	0.5	-3.7	61.3*	0.0	7.1	11.7
CCOc1ccccc1CN1CCC(C(=O)NCCN2CCOCC2)CC1	-0.3	1.0	52.0*	-0.1	4.2	15.7
Nc1oncc1-c1ccc(NC(=O)C2COc3ccccc3C2)cc1 (configuration not stated)	1.8	6.1	4.6	-0.1	x	x
COc1ccc(-c2noc(NCc3ccccc3)n2)cc1OC	-1.3	-3.3	3.5	0.0	x	x
SMILES	GPR151 ag	TEAD-YAP block	MITF inh	FBW7 act	MITF confirm	AS interf ctr	others
CC1CC(C)(C)N(C(=O)Cc2ccc(F)cc2)c2ccccc21 (configuration not stated)	0.0	4.4	6.2	0.0	x	x
CSc1ccccc1C(=O)NCc1ccc2c(c1)OCO2	-0.2	-1.1	3.5	-0.2	x	x
O=C(CN1CCCCC1)Nc1ccccc1N1CCOCC1	1.0	-8.0	59.5*	0.1	3.8	17.4
Nc1nonc1C(=O)N/N=C\c1cc([N+](=O)[O-])c(Cl)cc1Cl	-0.3	3.8	67.2*	0.8	-4.3	-5.9
OCCNCCCCOc1ccc(Cl)c(Cl)c1	0.2	-11.4	58.0*	0.2	8.0	11.1
CCCNCc1cc(Br)ccc1OCC	1.6	1.1	8.1	0.5	x	x
Cc1ccccc1-n1c(C)nc2sc3c(c2c1=O)CCC3	-0.6	7.3	6.2	-0.2	x	x
O=C1/C(=C/c2cccnc2)c2ccccc2N1c1ccccc1	0.1	-2.5	2.5	-0.1	x	x
CC(C)(C)NC(=O)COC(=O)Cc1ccc(Cl)cc1	-0.1	-2.0	116.3*	0.0	16.1	-0.3
CCCc1cc(CN(C)C(=O)CCc2nnc(Cc3c[nH]c4ccccc34)o2)[nH]n1	0.0	3.2	-5.9	-0.1	x	x
CC(=O)NC1=NC(=O)/C(=C\c2ccc(Br)o2)S1	0.3	-7.9	77.0*	-0.1	66.9*	11.7	AlphaScreen DR=>6.48
C=CCNCCOCCOc1ccc(Cl)cc1C(C)(C)C	0.3	-1.9	69.2*	-0.1	2.2	6.3
O=C(CN1CCOCC1)N/N=C/c1cn(Cc2ccccc2Cl)c2ccccc12	-0.5	16.0	11.3	0.3	x	x
COCCNC(=O)c1ccc(N2CC3CC(C2)c2cccc(=O)n2C3)c(NC(=O)c2cccc(C(F)(F)F)c2)c1 (configuration not stated)	0.6	-14.8	-7.6	-0.2	x	x
Cc1cc2c(c(=O)[nH]1)C(=O)O/C2=C/c1ccc(F)cc1	-2.2	-14.0	-2.3	-0.2	x	x
CCOCCCNCC(=O)Nc1ccccc1N1CCOCC1	-1.1	-3.7	51.4*	0.1	5.8	9.9
COc1ccc(CN2CCN(C/C=C/c3ccccc3)CC2)cc1O	-1.0	1.0	61.5*	0.2	1.1	8.1
O=C(NCCOc1ccccc1)c1cc(-c2ccccc2)nc2ccc(Br)cc12	0.1	3.1	-4.5	0.0	x	x
COc1ccc(OC)c(N2C(=O)C3CC(C)=C(C)CC3C2=O)c1 (configuration not stated)	-1.2	-0.9	4.5	0.0	x	x
CCc1ccc(C2CC(=O)NC(SCC(=O)OC(C)C)=C2C#N)cc1 (configuration not stated)	1.1	3.1	12.9	0.1	x	x
O=C(Nc1nc2c(s1)COc1ccccc1-2)C1CCCN1S(=O)(=O)c1ccc(Cl)cc1 (configuration not stated)	1.3	8.4	51.9*	-0.1	-0.3	-4.3
CN(C)C(CNCC(=O)NC(=O)Nc1ccc2c(c1)OCCO2)c1ccccc1 (configuration not stated)	0.0	54.6*	79.4*	-0.2	3.3	1.7
